Legend:
Experiment in all cases: PBM; 200 nM protein, PBS
Details in all cases: dsDNA, one strand shown
HESX1 [1] = molecular target: HESX1 (Homo sapiens, UniProt Q9UBX0 95-180, R165K)
SHOX [2] = molecular target: SHOX (Homo sapiens, UniProt O15266 103-189)
ALX4 [3] = molecular target: ALX4 (Homo sapiens, UniProt Q9H161 200-286)
ALX4 [4] = molecular target: ALX4 (Homo sapiens, UniProt Q9H161 200-286, Q225E)
HESX1 [5] = molecular target: HESX1 (Homo sapiens, UniProt Q9UBX0 95-180)
ALX1 [6] = molecular target: ALX1 (Homo sapiens, UniProt Q15699 118-204, L144V)
ALX3 [7] = molecular target: ALX3 (Homo sapiens, UniProt O95076 139-225, N203Q)
SHOX [8] = molecular target: SHOX (Homo sapiens, UniProt O15266 103-189, R173C)
ALX1 [9] = molecular target: ALX1 (Homo sapiens, UniProt Q15699 118-204, L144R)
ALX3 [10] = molecular target: ALX3 (Homo sapiens, UniProt O95076 139-225)
PROP1 [11] = molecular target: PROP1 (Homo sapiens, UniProt O75360 56-141)
HESX1 [12] = molecular target: HESX1 (Homo sapiens, UniProt Q9UBX0 95-180, R109Q)
PROP1 [13] = molecular target: PROP1 (Homo sapiens, UniProt O75360 56-141, R99H)
ALX3 [14] = molecular target: ALX3 (Homo sapiens, UniProt O95076 139-225, L168Q)
HESX1 [15] = molecular target: HESX1 (Homo sapiens, UniProt Q9UBX0 95-180, P111T)
ALX3 [16] = molecular target: ALX3 (Homo sapiens, UniProt O95076 139-225, L168V)
PROP1 [17] = molecular target: PROP1 (Homo sapiens, UniProt O75360 56-141, F88S)
HESX1 [18] = molecular target: HESX1 (Homo sapiens, UniProt Q9UBX0 95-180, F115L)
ALX1 [19] = molecular target: ALX1 (Homo sapiens, UniProt Q15699 118-204)
ALX3 [20] = molecular target: ALX3 (Homo sapiens, UniProt O95076 139-225, N203S)
Sequence of ALX3 (Homo sapiens, UniProt O95076 139-225, N203S) (O95076 139-225 N203S): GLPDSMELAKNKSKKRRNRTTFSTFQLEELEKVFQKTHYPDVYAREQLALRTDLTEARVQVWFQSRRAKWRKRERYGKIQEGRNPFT

Sequence of HESX1 (Homo sapiens, UniProt Q9UBX0 95-180, F115L) (Q9UBX0 95-180 F115L): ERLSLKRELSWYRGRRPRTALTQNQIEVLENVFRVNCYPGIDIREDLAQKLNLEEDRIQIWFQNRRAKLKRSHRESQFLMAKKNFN
Sequence of PROP1 (Homo sapiens, UniProt O75360 56-141) (O75360 56-141): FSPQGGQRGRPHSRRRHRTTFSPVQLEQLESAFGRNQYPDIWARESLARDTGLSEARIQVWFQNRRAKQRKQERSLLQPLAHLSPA
Sequence of ALX3 (Homo sapiens, UniProt O95076 139-225, N203Q) (O95076 139-225 N203Q): as the sequence (O95076 139-225 N203S) above, with S65Q counted along it
Sequence of ALX1 (Homo sapiens, UniProt Q15699 118-204, L144V) (Q15699 118-204 L144V): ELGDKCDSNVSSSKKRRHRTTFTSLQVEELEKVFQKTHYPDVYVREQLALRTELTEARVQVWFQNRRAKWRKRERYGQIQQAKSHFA
Sequence of PROP1 (Homo sapiens, UniProt O75360 56-141, R99H) (O75360 56-141 R99H): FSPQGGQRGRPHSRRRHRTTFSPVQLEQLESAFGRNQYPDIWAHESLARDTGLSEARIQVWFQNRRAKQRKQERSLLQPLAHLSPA
Sequence of HESX1 (Homo sapiens, UniProt Q9UBX0 95-180) (Q9UBX0 95-180): as the sequence (Q9UBX0 95-180 F115L) above, with L21F counted along it
Sequence of HESX1 (Homo sapiens, UniProt Q9UBX0 95-180, R165K) (Q9UBX0 95-180 R165K): as the sequence (Q9UBX0 95-180 F115L) above, with L21F, R71K counted along it
Sequence of PROP1 (Homo sapiens, UniProt O75360 56-141, F88S) (O75360 56-141 F88S): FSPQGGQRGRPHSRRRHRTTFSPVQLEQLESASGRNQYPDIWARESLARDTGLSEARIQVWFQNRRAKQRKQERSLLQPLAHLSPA
Sequence of ALX4 (Homo sapiens, UniProt Q9H161 200-286) (Q9H161 200-286): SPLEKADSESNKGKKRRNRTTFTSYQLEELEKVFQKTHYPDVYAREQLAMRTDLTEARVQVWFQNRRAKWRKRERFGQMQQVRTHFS
Sequence of ALX3 (Homo sapiens, UniProt O95076 139-225, L168Q) (O95076 139-225 L168Q): as the sequence (O95076 139-225 N203S) above, with L30Q, S65N counted along it
Sequence of ALX3 (Homo sapiens, UniProt O95076 139-225) (O95076 139-225): as the sequence (O95076 139-225 N203S) above, with S65N counted along it
Sequence of ALX1 (Homo sapiens, UniProt Q15699 118-204) (Q15699 118-204): as the sequence (Q15699 118-204 L144V) above, with V27L counted along it
Sequence of ALX1 (Homo sapiens, UniProt Q15699 118-204, L144R) (Q15699 118-204 L144R): as the sequence (Q15699 118-204 L144V) above, with V27R counted along it
Sequence of ALX3 (Homo sapiens, UniProt O95076 139-225, L168V) (O95076 139-225 L168V): as the sequence (O95076 139-225 N203S) above, with L30V, S65N counted along it
Sequence of SHOX (Homo sapiens, UniProt O15266 103-189, R173C) (O15266 103-189 R173C): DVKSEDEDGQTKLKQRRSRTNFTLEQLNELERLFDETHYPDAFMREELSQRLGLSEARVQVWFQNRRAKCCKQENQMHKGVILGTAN
Sequence of HESX1 (Homo sapiens, UniProt Q9UBX0 95-180, R109Q) (Q9UBX0 95-180 R109Q): as the sequence (Q9UBX0 95-180 F115L) above, with R15Q, L21F counted along it
Sequence of HESX1 (Homo sapiens, UniProt Q9UBX0 95-180, P111T) (Q9UBX0 95-180 P111T): as the sequence (Q9UBX0 95-180 F115L) above, with P17T, L21F counted along it
Sequence of SHOX (Homo sapiens, UniProt O15266 103-189) (O15266 103-189): as the sequence (O15266 103-189 R173C) above, with C71R counted along it
Sequence of ALX4 (Homo sapiens, UniProt Q9H161 200-286, Q225E) (Q9H161 200-286 Q225E): as the sequence (Q9H161 200-286) above, with Q26E counted along it

Sequence	binding signal (HESX1 [1])	binding signal (SHOX [2])	binding signal (ALX4 [3])	binding signal (ALX4 [4])	binding signal (HESX1 [5])	binding signal (ALX1 [6])	binding signal (ALX3 [7])	binding signal (SHOX [8])	binding signal (ALX1 [9])	binding signal (ALX3 [10])	binding signal (PROP1 [11])	binding signal (HESX1 [12])	binding signal (PROP1 [13])	binding signal (ALX3 [14])	binding signal (HESX1 [15])	binding signal (ALX3 [16])	binding signal (PROP1 [17])	binding signal (HESX1 [18])	binding signal (ALX1 [19])	binding signal (ALX3 [20])
TAATTATA	12.8 upbm affinity estimate (log intensity, higher = more binding, comparable within an allelic series)	12.3 upbm affinity estimate (log intensity, higher = more binding, comparable within an allelic series)	14.3 upbm affinity estimate (log intensity, higher = more binding, comparable within an allelic series)	13.9 upbm affinity estimate (log intensity, higher = more binding, comparable within an allelic series)	12.9 upbm affinity estimate (log intensity, higher = more binding, comparable within an allelic series)	12 upbm affinity estimate (log intensity, higher = more binding, comparable within an allelic series)	8.6 upbm affinity estimate (log intensity, higher = more binding, comparable within an allelic series)	9.85 upbm affinity estimate (log intensity, higher = more binding, comparable within an allelic series)	11.6 upbm affinity estimate (log intensity, higher = more binding, comparable within an allelic series)	12.8 upbm affinity estimate (log intensity, higher = more binding, comparable within an allelic series)	11.7 upbm affinity estimate (log intensity, higher = more binding, comparable within an allelic series)	9.16 upbm affinity estimate (log intensity, higher = more binding, comparable within an allelic series)	11.7 upbm affinity estimate (log intensity, higher = more binding, comparable within an allelic series)	10.9 upbm affinity estimate (log intensity, higher = more binding, comparable within an allelic series)	11.5 upbm affinity estimate (log intensity, higher = more binding, comparable within an allelic series)	10.6 upbm affinity estimate (log intensity, higher = more binding, comparable within an allelic series)	8.03 upbm affinity estimate (log intensity, higher = more binding, comparable within an allelic series)	8.06 upbm affinity estimate (log intensity, higher = more binding, comparable within an allelic series)	12.7 upbm affinity estimate (log intensity, higher = more binding, comparable within an allelic series)	8.74 upbm affinity estimate (log intensity, higher = more binding, comparable within an allelic series)
CTAATTAA	13.8 upbm affinity estimate (log intensity, higher = more binding, comparable within an allelic series)	13.4 upbm affinity estimate (log intensity, higher = more binding, comparable within an allelic series)	14.4 upbm affinity estimate (log intensity, higher = more binding, comparable within an allelic series)	14.4 upbm affinity estimate (log intensity, higher = more binding, comparable within an allelic series)	13.6 upbm affinity estimate (log intensity, higher = more binding, comparable within an allelic series)	12.3 upbm affinity estimate (log intensity, higher = more binding, comparable within an allelic series)	8.64 upbm affinity estimate (log intensity, higher = more binding, comparable within an allelic series)	11.1 upbm affinity estimate (log intensity, higher = more binding, comparable within an allelic series)	11.9 upbm affinity estimate (log intensity, higher = more binding, comparable within an allelic series)	12.9 upbm affinity estimate (log intensity, higher = more binding, comparable within an allelic series)	12.2 upbm affinity estimate (log intensity, higher = more binding, comparable within an allelic series)	11.2 upbm affinity estimate (log intensity, higher = more binding, comparable within an allelic series)	12.4 upbm affinity estimate (log intensity, higher = more binding, comparable within an allelic series)	11.6 upbm affinity estimate (log intensity, higher = more binding, comparable within an allelic series)	12.6 upbm affinity estimate (log intensity, higher = more binding, comparable within an allelic series)	11.4 upbm affinity estimate (log intensity, higher = more binding, comparable within an allelic series)	8.3 upbm affinity estimate (log intensity, higher = more binding, comparable within an allelic series)	8.61 upbm affinity estimate (log intensity, higher = more binding, comparable within an allelic series)	12.9 upbm affinity estimate (log intensity, higher = more binding, comparable within an allelic series)	8.84 upbm affinity estimate (log intensity, higher = more binding, comparable within an allelic series)
ATTAATTG	13 upbm affinity estimate (log intensity, higher = more binding, comparable within an allelic series)	12.3 upbm affinity estimate (log intensity, higher = more binding, comparable within an allelic series)	14.2 upbm affinity estimate (log intensity, higher = more binding, comparable within an allelic series)	13.8 upbm affinity estimate (log intensity, higher = more binding, comparable within an allelic series)	12.9 upbm affinity estimate (log intensity, higher = more binding, comparable within an allelic series)	12.1 upbm affinity estimate (log intensity, higher = more binding, comparable within an allelic series)	8.48 upbm affinity estimate (log intensity, higher = more binding, comparable within an allelic series)	9.84 upbm affinity estimate (log intensity, higher = more binding, comparable within an allelic series)	11.7 upbm affinity estimate (log intensity, higher = more binding, comparable within an allelic series)	12.7 upbm affinity estimate (log intensity, higher = more binding, comparable within an allelic series)	11.7 upbm affinity estimate (log intensity, higher = more binding, comparable within an allelic series)	9.92 upbm affinity estimate (log intensity, higher = more binding, comparable within an allelic series)	12 upbm affinity estimate (log intensity, higher = more binding, comparable within an allelic series)	11 upbm affinity estimate (log intensity, higher = more binding, comparable within an allelic series)	11.6 upbm affinity estimate (log intensity, higher = more binding, comparable within an allelic series)	10.5 upbm affinity estimate (log intensity, higher = more binding, comparable within an allelic series)	8 upbm affinity estimate (log intensity, higher = more binding, comparable within an allelic series)	8.15 upbm affinity estimate (log intensity, higher = more binding, comparable within an allelic series)	12.6 upbm affinity estimate (log intensity, higher = more binding, comparable within an allelic series)	8.67 upbm affinity estimate (log intensity, higher = more binding, comparable within an allelic series)
CGTAATTA	12.6 upbm affinity estimate (log intensity, higher = more binding, comparable within an allelic series)	12.4 upbm affinity estimate (log intensity, higher = more binding, comparable within an allelic series)	14.2 upbm affinity estimate (log intensity, higher = more binding, comparable within an allelic series)	13.5 upbm affinity estimate (log intensity, higher = more binding, comparable within an allelic series)	12.6 upbm affinity estimate (log intensity, higher = more binding, comparable within an allelic series)	12 upbm affinity estimate (log intensity, higher = more binding, comparable within an allelic series)	8.47 upbm affinity estimate (log intensity, higher = more binding, comparable within an allelic series)	9.89 upbm affinity estimate (log intensity, higher = more binding, comparable within an allelic series)	11.7 upbm affinity estimate (log intensity, higher = more binding, comparable within an allelic series)	12.7 upbm affinity estimate (log intensity, higher = more binding, comparable within an allelic series)	11.6 upbm affinity estimate (log intensity, higher = more binding, comparable within an allelic series)	9.06 upbm affinity estimate (log intensity, higher = more binding, comparable within an allelic series)	11.5 upbm affinity estimate (log intensity, higher = more binding, comparable within an allelic series)	10.7 upbm affinity estimate (log intensity, higher = more binding, comparable within an allelic series)	11.1 upbm affinity estimate (log intensity, higher = more binding, comparable within an allelic series)	10.2 upbm affinity estimate (log intensity, higher = more binding, comparable within an allelic series)	7.88 upbm affinity estimate (log intensity, higher = more binding, comparable within an allelic series)	7.77 upbm affinity estimate (log intensity, higher = more binding, comparable within an allelic series)	12.7 upbm affinity estimate (log intensity, higher = more binding, comparable within an allelic series)	8.56 upbm affinity estimate (log intensity, higher = more binding, comparable within an allelic series)
TAATTAAA	13.1 upbm affinity estimate (log intensity, higher = more binding, comparable within an allelic series)	12.8 upbm affinity estimate (log intensity, higher = more binding, comparable within an allelic series)	14.4 upbm affinity estimate (log intensity, higher = more binding, comparable within an allelic series)	14.1 upbm affinity estimate (log intensity, higher = more binding, comparable within an allelic series)	13.1 upbm affinity estimate (log intensity, higher = more binding, comparable within an allelic series)	11.9 upbm affinity estimate (log intensity, higher = more binding, comparable within an allelic series)	8.59 upbm affinity estimate (log intensity, higher = more binding, comparable within an allelic series)	10.6 upbm affinity estimate (log intensity, higher = more binding, comparable within an allelic series)	11.6 upbm affinity estimate (log intensity, higher = more binding, comparable within an allelic series)	12.8 upbm affinity estimate (log intensity, higher = more binding, comparable within an allelic series)	11.9 upbm affinity estimate (log intensity, higher = more binding, comparable within an allelic series)	10 upbm affinity estimate (log intensity, higher = more binding, comparable within an allelic series)	11.9 upbm affinity estimate (log intensity, higher = more binding, comparable within an allelic series)	11.3 upbm affinity estimate (log intensity, higher = more binding, comparable within an allelic series)	12.1 upbm affinity estimate (log intensity, higher = more binding, comparable within an allelic series)	11.1 upbm affinity estimate (log intensity, higher = more binding, comparable within an allelic series)	8.07 upbm affinity estimate (log intensity, higher = more binding, comparable within an allelic series)	8.41 upbm affinity estimate (log intensity, higher = more binding, comparable within an allelic series)	12.6 upbm affinity estimate (log intensity, higher = more binding, comparable within an allelic series)	8.72 upbm affinity estimate (log intensity, higher = more binding, comparable within an allelic series)
AATTAATT	13.4 upbm affinity estimate (log intensity, higher = more binding, comparable within an allelic series)	12.8 upbm affinity estimate (log intensity, higher = more binding, comparable within an allelic series)	14.7 upbm affinity estimate (log intensity, higher = more binding, comparable within an allelic series)	14.3 upbm affinity estimate (log intensity, higher = more binding, comparable within an allelic series)	13.2 upbm affinity estimate (log intensity, higher = more binding, comparable within an allelic series)	12.4 upbm affinity estimate (log intensity, higher = more binding, comparable within an allelic series)	8.51 upbm affinity estimate (log intensity, higher = more binding, comparable within an allelic series)	10.3 upbm affinity estimate (log intensity, higher = more binding, comparable within an allelic series)	12 upbm affinity estimate (log intensity, higher = more binding, comparable within an allelic series)	13 upbm affinity estimate (log intensity, higher = more binding, comparable within an allelic series)	12.1 upbm affinity estimate (log intensity, higher = more binding, comparable within an allelic series)	10.3 upbm affinity estimate (log intensity, higher = more binding, comparable within an allelic series)	12.2 upbm affinity estimate (log intensity, higher = more binding, comparable within an allelic series)	11.3 upbm affinity estimate (log intensity, higher = more binding, comparable within an allelic series)	11.8 upbm affinity estimate (log intensity, higher = more binding, comparable within an allelic series)	10.9 upbm affinity estimate (log intensity, higher = more binding, comparable within an allelic series)	8.05 upbm affinity estimate (log intensity, higher = more binding, comparable within an allelic series)	8.57 upbm affinity estimate (log intensity, higher = more binding, comparable within an allelic series)	13 upbm affinity estimate (log intensity, higher = more binding, comparable within an allelic series)	8.78 upbm affinity estimate (log intensity, higher = more binding, comparable within an allelic series)
ATAATTAC	12.6 upbm affinity estimate (log intensity, higher = more binding, comparable within an allelic series)	12 upbm affinity estimate (log intensity, higher = more binding, comparable within an allelic series)	14 upbm affinity estimate (log intensity, higher = more binding, comparable within an allelic series)	13.4 upbm affinity estimate (log intensity, higher = more binding, comparable within an allelic series)	12.6 upbm affinity estimate (log intensity, higher = more binding, comparable within an allelic series)	11.8 upbm affinity estimate (log intensity, higher = more binding, comparable within an allelic series)	8.56 upbm affinity estimate (log intensity, higher = more binding, comparable within an allelic series)	9.76 upbm affinity estimate (log intensity, higher = more binding, comparable within an allelic series)	11.5 upbm affinity estimate (log intensity, higher = more binding, comparable within an allelic series)	12.5 upbm affinity estimate (log intensity, higher = more binding, comparable within an allelic series)	11.6 upbm affinity estimate (log intensity, higher = more binding, comparable within an allelic series)	9.02 upbm affinity estimate (log intensity, higher = more binding, comparable within an allelic series)	11.4 upbm affinity estimate (log intensity, higher = more binding, comparable within an allelic series)	10.7 upbm affinity estimate (log intensity, higher = more binding, comparable within an allelic series)	11.1 upbm affinity estimate (log intensity, higher = more binding, comparable within an allelic series)	10.3 upbm affinity estimate (log intensity, higher = more binding, comparable within an allelic series)	7.95 upbm affinity estimate (log intensity, higher = more binding, comparable within an allelic series)	7.97 upbm affinity estimate (log intensity, higher = more binding, comparable within an allelic series)	12.5 upbm affinity estimate (log intensity, higher = more binding, comparable within an allelic series)	8.66 upbm affinity estimate (log intensity, higher = more binding, comparable within an allelic series)

— article PMC11006913
